Nine molecules from PubChem BioAssay can be followed below.

The structures appear in SMILES notation. Active and inactive are the calls of the source. Unless noted, no rule for the calls is given here.

Experiment [1] is described as follows: resazurin metabolic signal in HepG2 cells – cell-based, resazurin fluorescence, 24 h, PK04 Diversity Set, profiling panel (AID 1172). Also: test concentration not given here. Particulars: HepG2 viability, higher = more signal.
Experiment [2] is described as follows: budding yeast growth changes without added modifier – OD600, strain BY4716, 24 h, basal condition, primary screen (AID 1173). Particulars: S. cerevisiae BY4716 growth, OD600, 24 h; higher = more signal, called active from +8 up or from −8 down.
The nature of experiment [3]: viability profiling in MM1S myeloma cells – cell-based, resazurin fluorescence, basal, 24 h, PK04 Diversity Set, profiling panel (AID 1174).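 Also: MM1S multiple myeloma cell line; test concentration not given here.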 Particulars: higher = more signal, called active from +8 up or from −8 down. On the technique in general: Resazurin is reduced to fluorescent resorufin, in cell work by metabolically active cells.
The target of experiment [4] is Dihydroorotate dehydrogenase (quinone), mitochondrial (Plasmodium falciparum (isolate 3D7)) (UniProt Q08210). The experiment can be described thus: inhibition of P. falciparum DHODH – biochemical, C-terminal His tag, absorbance 600 nm, primary screen (AID 1175).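 Also: recombinant parasite enzyme with a five histidine tag at its C terminus; test concentration not given here.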 As to conditions: PfDHODH enzyme, DCIP absorbance 600 nm; higher = more signal, called active from +8 up or from −8 down.
Sequence of Dihydroorotate dehydrogenase (quinone), mitochondrial (Plasmodium falciparum (isolate 3D7)) (Q08210 whole entry, looked up): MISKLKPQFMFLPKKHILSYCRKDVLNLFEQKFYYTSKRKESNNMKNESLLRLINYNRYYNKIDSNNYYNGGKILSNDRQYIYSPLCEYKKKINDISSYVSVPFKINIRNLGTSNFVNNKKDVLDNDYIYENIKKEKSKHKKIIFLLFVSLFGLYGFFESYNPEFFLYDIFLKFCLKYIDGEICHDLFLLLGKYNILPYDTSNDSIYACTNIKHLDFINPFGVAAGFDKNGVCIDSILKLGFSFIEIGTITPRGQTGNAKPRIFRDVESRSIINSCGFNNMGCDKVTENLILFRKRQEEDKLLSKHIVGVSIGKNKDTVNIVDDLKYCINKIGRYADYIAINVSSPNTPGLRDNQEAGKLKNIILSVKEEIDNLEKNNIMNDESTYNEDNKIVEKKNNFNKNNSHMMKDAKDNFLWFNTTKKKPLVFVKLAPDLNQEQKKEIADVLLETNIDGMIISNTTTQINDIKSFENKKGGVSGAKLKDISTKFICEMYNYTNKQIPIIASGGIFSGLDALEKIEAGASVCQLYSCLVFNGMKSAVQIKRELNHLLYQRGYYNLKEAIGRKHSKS

A short description of experiment [5]: inhibition of PAO1 biofilm formation – strain PAO1, LB-PBS medium, absorbance 600 nm, primary screen (AID 1176). Also: test concentration not given here. As to conditions: P. aeruginosa PAO1 growth/biofilm, A600, 12 h; higher = more signal.
The nature of experiment [6]: growth modulation of vineyard yeast isolate – strain RM11-1a, OD600, basal, 24 h, primary screen (AID 1177).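 Also: cultures grown under basal conditions with no added stressor; test concentration not given here.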 Particulars: S. cerevisiae RM11-1a growth, OD600, 24 h; higher = more signal, called active from +8 up or from −8 down.
A short description of experiment [7]: growth of efflux-deficient E. coli DRC39 – strain DRC39, OD650, 24 h, E. coli filamentation inducers, primary screen (AID 1178).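 Also: growth measured as culture turbidity by optical density at 650 nm; test concentration not given here.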 Particulars: E. coli DRC39 acrAB, higher = more signal, called active from +8 up or from −8 down.
A short description of experiment [8]: growth of efflux-deficient E. coli DRC39 – strain DRC39, OD650, 48 h, E. coli filamentation inducers, primary screen (AID 1179).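 Also: screen aims at cell division blockers that make cells filament.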 Particulars: E. coli DRC39 delta-acrAB growth, higher = more signal, called active from +8 up or from −8 down.
The nature of experiment [9]: viability profiling in RPMI8226 myeloma cells – cell-based, resazurin fluorescence, basal, 24 h, PK04 Diversity Set, profiling panel (AID 1180).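 Also: RPMI8826 multiple myeloma cell line at 5000 cells per well; test concentration not given here.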 As to conditions: higher = more signal.
The target of experiment [10] is E3 ubiquitin-protein ligase XIAP (Homo sapiens) (UniProt P98170). The experiment can be described thus: small molecules binding XIAP protein – biophysical, small-molecule microarray, fluorescence 635 nm, primary screen (AID 1181).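 Also: score merges 667 nm emission and signal to noise over triplicate slides.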 Particulars: higher = more signal.
Sequence of E3 ubiquitin-protein ligase XIAP (Homo sapiens) (P98170 whole entry, looked up): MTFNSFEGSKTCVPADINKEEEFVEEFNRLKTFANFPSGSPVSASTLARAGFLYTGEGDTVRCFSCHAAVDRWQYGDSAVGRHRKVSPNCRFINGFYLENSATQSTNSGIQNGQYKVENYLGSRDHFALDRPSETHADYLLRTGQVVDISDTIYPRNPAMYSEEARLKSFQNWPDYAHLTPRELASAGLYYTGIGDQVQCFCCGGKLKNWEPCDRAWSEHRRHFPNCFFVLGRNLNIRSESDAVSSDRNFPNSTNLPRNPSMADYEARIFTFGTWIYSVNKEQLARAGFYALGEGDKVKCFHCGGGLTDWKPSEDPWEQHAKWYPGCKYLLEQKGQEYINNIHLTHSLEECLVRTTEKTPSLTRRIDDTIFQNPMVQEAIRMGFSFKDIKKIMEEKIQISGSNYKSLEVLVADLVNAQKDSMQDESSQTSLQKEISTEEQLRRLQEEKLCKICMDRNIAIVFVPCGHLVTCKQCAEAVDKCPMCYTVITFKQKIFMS

On to `COc1cc(Cc2cc3c(c(-c4ccccc4)n2)[Si](C(C)C)(C(C)C)OC3)cc(OC)c1OC`, for which the z-score in [1] was 0.233; in experiment [2], 0.299 (inactive); in [3], 1.03 (inactive); in [5], -0.133 (inactive); in experiment [6], -0.776 (inactive); in [7], 1.13 (inactive). Further, the z-score in experiment [8] was 0.405 (inactive); in experiment [9], 0.542. Also, the composite z-score is 0.021 (inactive) in experiment [4] and -0.305 in [10].
Turning to `CC1C2C(CCCO)=CC(C3C(=O)N(C(N)=O)C(=O)C23)N1Cc1cccc(OC(F)(F)F)c1` (stereo not given), the z-score in experiment [1] was 0.0337; in [2] it was -0.837 (inactive); in experiment [3] it was -0.402 (inactive); in experiment [5], 0.437 (inactive); in experiment [6], -0.369 (inactive); in experiment [7] it was 0.0299 (inactive). The z-score is -0.114 (inactive) in experiment [8] and -0.907 in experiment [9]. The composite z-score in experiment [4] was -0.766 (inactive); in experiment [10], -0.199.
Take `CC(C)(C)OC(=O)CC[C@]1(C(N)=O)N=C(c2ccc(OCCCO)cc2)O[C@H]1c1ccccc1N=[N+]=[N-]`: the z-score in experiment [1] was 0.551; in experiment [2] it was 0.0323 (inactive); in [3], -0.446 (inactive); in [5], -0.0279 (inactive); in [6], 0.979 (inactive); in experiment [7] it was 0.0489 (inactive). The z-score in [8] is 1.12 (inactive); in experiment [9], 0.596. Moreover, the figures for the composite z-score in experiment [4] and in experiment [10] were 0.982 (inactive) and 0.333, respectively.
Consider `CCCCC(=C=CC[C@H](O)c1ccccc1OCCO)CCO`, for which the z-score was -0.259 in [1]; -1.3 (inactive) in experiment [2]; 0.189 (inactive) in experiment [3]; 0.755 (inactive) in [5]; 0.493 (inactive) in experiment [6]; -0.295 (inactive) in [7]. In addition, the z-score in experiment [8] was -0.224 (inactive); in experiment [9], -0.0336. Moreover, the composite z-score in [4] was -0.228 (inactive); in [10] it was -0.223.
Consider `COC(=O)Cn1c(C(=O)N(C)C)cc2c1C[C@H]1CN(C(=O)c3ccccc3)[C@@](Cc3ccccc3)(C(=O)OC)[C@@H]21`, for which the z-score in [1] was 0.971; in experiment [2], 0.282 (inactive); in [3], 0.52 (inactive); in experiment [5], -0.747 (inactive); in experiment [6], -0.161 (inactive); in experiment [7] it was 0.304 (inactive). Further, the z-score was -1.15 (inactive) in [8] and 1.09 in experiment [9]. The composite z-score was -0.777 (inactive) in experiment [4] and 0.343 in experiment [10].
Turning to `C=CC[C@]1(C(=O)NCCN2CCOCC2)N=C(c2ccc(OCCCO)cc2)O[C@H]1c1ccccc1`, the z-score in experiment [1] was 0.543; in experiment [2], -0.916 (inactive); in [3], 0.635 (inactive); in experiment [5], 0.509 (inactive); in experiment [6], -0.548 (inactive); in [7], -0.0082 (inactive). In addition, the values for the z-score in experiment [8] and in experiment [9] were -0.864 (inactive) and 0.749, respectively. The composite z-score in [4] is 0.507 (inactive); in experiment [10], -0.0351.
For `C=CCNC(=O)[C@@H]1[C@H]2C(=O)O[C@H](c3ccccc3)[C@H](c3ccccc3)N2[C@H](c2ccc(OCCO)cc2)[C@@]12C(=O)Nc1ccc(C#CC3=CCCCC3)cc12`, the z-score is -0.411 in experiment [1]; 0.899 (inactive) in [2]; -2.16 (inactive) in [3]; 2.29 (inactive) in [5]; 2.01 (inactive) in [6]; -0.972 (inactive) in experiment [7]. Also, the results for the z-score in [8] and in experiment [9] were -0.563 (inactive) and -2.96, respectively. Also, the composite z-score in experiment [4] was 0.106 (inactive); in experiment [10] it was -0.178.
Regarding `COC(=O)C(CC#Cc1ccc2c(c1)[C@]1(C(=O)N2)[C@H](C(N)=O)[C@H]2C(=O)O[C@H](c3ccccc3)[C@H](c3ccccc3)N2[C@@H]1c1ccccc1OCCO)C(=O)OC`, the z-score in experiment [1] was -2.07; in [2], 0.289 (inactive); in experiment [3], -9.27 (active); in experiment [5], 2.35 (inactive); in [6], 2.62 (inactive); in experiment [7], 0.0025 (inactive). For the same molecule, the z-score in experiment [8] was 0.957 (inactive); in experiment [9] it was -7.44. The composite z-score was 1.53 (inactive) in experiment [4] and 0.0289 in [10].
As for `CC(C)c1ccc(NN2C(C(O)C(C)c3ccccc3)C=CC3C(=O)N(c4ccccc4)C(=O)C32)cc1` (stereo not given), the z-score was -1.72 in experiment [1]; 0.0145 (inactive) in experiment [2]; -1.23 (inactive) in experiment [3]; 1.22 (inactive) in [5]; 0.208 (inactive) in [6]; -0.828 (inactive) in experiment [7]. Further, the figures for the z-score in experiment [8] and in experiment [9] were -0.764 (inactive) and -1.2, respectively. In addition, the composite z-score in experiment [4] was -0.259 (inactive); in experiment [10], 0.155.
